Assay outcomes deposited in PubChem BioAssay by several laboratories.
Sampled rows, rich in hits. Any-hit rate of the full collection: about 1.6%.
JMJD2C inh – blocks human GASC-1 demethylase activity; GST-JMJD2C(1-420) H3K9me3 demethylation, DELFIA europium; inhibition, % at 2.35 µM; 330,000 compounds, 0.069% hits; AID 2099;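 active = more than half of a compound's replicate wells show inhibition beyond 50%, single wells judged on their own value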;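 also: signal counts dimethyl H3K9 product captured on neutravidin plate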
Pemphigus Ab inh – human desmoglein-3 autoantibody binding inhibition; P32926; DSG3-coupled beads, scFv-anti-DSG3-GFP binding, flow cytometry; active compounds read low; binding (percent of control), % at 10 µM; 310,000 compounds, 0.48% hits;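 active = binding more than 3 SD below its plate's average and above zero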;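 also: hits lower antibody fragment binding to DSG3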
PREPL inh – inhibitors of human prolyl oligopeptidase-like enzyme PREPL; recombinant PREPL, fluorescence polarization activity-based probe; inhibition, % at 5.96 µM; 320,000 compounds, 0.68% hits; AID 2751
Target sequence (Q4J6C6 whole entry, looked up): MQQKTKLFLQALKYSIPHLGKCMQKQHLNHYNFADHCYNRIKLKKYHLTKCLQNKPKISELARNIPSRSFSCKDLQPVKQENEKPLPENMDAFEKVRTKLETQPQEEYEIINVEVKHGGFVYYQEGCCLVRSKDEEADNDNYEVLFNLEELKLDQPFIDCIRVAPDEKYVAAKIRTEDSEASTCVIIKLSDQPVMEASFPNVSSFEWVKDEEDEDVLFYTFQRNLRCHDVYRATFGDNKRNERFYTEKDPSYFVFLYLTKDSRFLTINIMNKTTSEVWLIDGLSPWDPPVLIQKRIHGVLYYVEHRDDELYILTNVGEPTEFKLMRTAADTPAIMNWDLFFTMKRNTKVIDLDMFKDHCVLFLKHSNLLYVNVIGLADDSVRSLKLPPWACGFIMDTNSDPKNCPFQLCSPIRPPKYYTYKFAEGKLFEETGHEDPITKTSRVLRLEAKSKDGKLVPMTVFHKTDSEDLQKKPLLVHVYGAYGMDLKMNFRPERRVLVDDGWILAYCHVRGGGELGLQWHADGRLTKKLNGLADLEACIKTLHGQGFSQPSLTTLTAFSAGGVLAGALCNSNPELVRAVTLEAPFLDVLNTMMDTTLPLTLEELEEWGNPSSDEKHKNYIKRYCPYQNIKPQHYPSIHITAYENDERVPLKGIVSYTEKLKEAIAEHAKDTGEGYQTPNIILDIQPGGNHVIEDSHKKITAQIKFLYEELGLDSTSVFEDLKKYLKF
VLA-4 inh – inhibition in a human VLA-4 binding assay; P13612; VLA-4 expressing cells, ligand binding flow cytometry; inhibition, % (about 7 µM as worked out from the volumes in the protocol); 330,000 compounds, 0.2% hits; in the data active = inhibition above about 50%
GRK2 inh – blocks RNA aptamer binding to human GRK2; P25098; bead flow cytometry, FAM-aptamer displacement from GRK2; inhibition of aptamer binding, % at 10 µM; 330,000 compounds, 0.59% hits; AID 488847;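 active = inhibition of aptamer binding above 40%, roughly 3 SD of noise, on plates passing a quality check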;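 also: median bead fluorescence of bound FAM aptamer so fluorescent compounds give negative values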
PREPL confirm – confirmation of human PREPL enzyme inhibitors; inhibition, % at 5.96 µM; recombinant PREPL, fluorescence polarization activity probe; 2,000 compounds, 67% hits; AID 2803; shares compounds with PREPL inh
Each line names hits and unclear results; the compound was inactive in the other large screens (follow-up assays come after a bar, where shown). Rule as the data show it, unless noted: active = inhibition above about 43%; inactive = the rest.

COc1ccc(N2CCN(C(=O)CN3C(=O)NC(C)(c4ccc5ccccc5c4)C3=O)CC2)cc1 (stereo not drawn)	PREPL inh 57 | PREPL confirm 53
CC1(OC(=O)C2CCCC2)C(=O)C=C2C=C(c3ccsc3)N(CC3CC3)C=C2C1=O (stereo not drawn)	PREPL inh 43 | PREPL confirm inactive
CC(=O)NC1=C(N(C)C2CCS(=O)(=O)C2)C(=O)c2ccccc2C1=O (stereo not drawn)	none
O=C(COc1cccc(Cl)c1)Nc1ccc(N2CCOCC2)cc1	PREPL inh 46 | PREPL confirm 47
CC(C)c1cc(C(C)C)c(S(=O)(=O)N2c3ccccc3[C@]3(Br)C[C@H]4C(=O)N[C@@H](Cc5ccccc5)C(=O)N4[C@H]23)c(C(C)C)c1	none (no result: Pemphigus Ab inh, PREPL inh, VLA-4 inh, GRK2 inh)
Cc1ccc(/C=C/C(=O)Nc2ccc(N(C)C)cc2)o1	PREPL inh 48 | PREPL confirm inactive
COc1ccc(NCc2nnc(SCc3ccc(Cl)cc3)n2-c2ccccc2)cc1	PREPL inh 52 | PREPL confirm 49
COc1ccc(NC(=O)c2ccc(Cn3cc(Cl)cn3)cc2)cc1	none
CC1CCc2cc(F)ccc2N1C(=O)c1ccc2c(c1)OCO2 (stereo not drawn)	none
CC(=O)c1ccc(C(=O)N2CCC(CO)(Cc3cccc(C(F)(F)F)c3)CC2)cc1	none
CCN1C(=O)/C(=C2/Sc3ccccc3N2CC)S/C1=N\c1ncn[nH]1	PREPL inh 48 (no result: Pemphigus Ab inh) | PREPL confirm inactive
COc1ccc2c(CC(=O)Nc3ccc(N4CCOCC4)cc3)coc2c1	PREPL inh 54 | PREPL confirm 60
CC(NC(=O)c1cc(COc2ccc(-n3cncn3)cc2)on1)c1ccc(F)cc1 (stereo not drawn)	none (no result: JMJD2C inh, PREPL inh, VLA-4 inh, GRK2 inh)
Cc1ccc(C(=O)NC(=S)NNC(=O)COc2ccc([N+](=O)[O-])cc2)cc1	none
COc1cccc(CN(C)C(=O)c2ccc(Cl)c(S(=O)(=O)N3CCCCCC3)c2)c1OC	none (no result: JMJD2C inh, PREPL inh, VLA-4 inh, GRK2 inh)
CC(C)N(c1ccccc1)c1ccc(NC(=O)COC(=O)CCN2C(=O)c3cccc([N+](=O)[O-])c3C2=O)cc1	PREPL inh 59 | PREPL confirm 60
CCCCn1c(N)c(N(CCOC)C(=O)CSc2nnc(-c3ccncc3)n2CCC)c(=O)[nH]c1=O	none
COc1ccc(C(CCNCc2ccc(N(C)C)cc2)c2ccccc2)cc1 (stereo not drawn)	PREPL inh 54 | PREPL confirm 64
Cc1cc(S(=O)(=O)NC2CCN(Cc3ccccc3)CC2)c(C)cc1Cl	none
O=C(CSc1nnc(COc2ccc(Cl)cc2)o1)NC1CC2CCC1C2 (stereo not drawn)	PREPL inh 46 | PREPL confirm inactive
Cc1nc2nc(-c3ccco3)[nH]n2c(=O)c1Cc1ccccc1	none
c1ccc2c(NCCc3c[nH]c4ccccc34)c3ccccc3nc2c1	PREPL inh 50 | PREPL confirm 57
CN1CCN(NC(=O)c2cc(-c3ccc(Cl)s3)nc3ccccc23)CC1	none
CCC1(O)CC2CN(CCc3c([nH]c4ccccc34)C(C(=O)OC)(c3cc4c(cc3OC)N(C=O)C3C(O)(C(=O)OC)C(OC(C)=O)C5(CC)C=CCN6CCC43C65)C2)C1 (stereo not drawn)	none (no result: JMJD2C inh, PREPL inh, VLA-4 inh, GRK2 inh)
O=C1C(NS(=O)(=O)c2cccs2)=C(N2CCN(c3cccc(Cl)c3)CC2)C(=O)c2ccccc21	PREPL inh 58 | PREPL confirm 56
CC(C)CCN1NC2(CCCC(C)C2)NC1=S (stereo not drawn)	none
C/C(=N\NC(=O)c1cccc(N/N=C(\C)c2ccncc2)c1)c1ccncc1	PREPL inh 52 | PREPL confirm inactive
CCSc1ncc(/C=N/Nc2ccccc2)n1C	none
CCCN(CCC)C(=O)CSc1nc2n[nH]c(C)c2c(=N)n1-c1ccc(OCC)cc1	PREPL inh 55 | PREPL confirm inactive
Cc1c(C)c2ccc(OC(C)C(=O)NCCN3CCOCC3)c(C)c2oc1=O (stereo not drawn)	JMJD2C inh inconclusive
Cc1cc(C)cc(NC(=O)CCc2nc3sc4c(c3c(=O)[nH]2)CCCC4)c1	none
O=C1COc2ccc(-c3csc(=Nc4ccc(OC(F)F)cc4)n3CC3CCCO3)cc2N1 (stereo not drawn)	PREPL inh 46 | PREPL confirm 49
Cc1ccc(N=Cc2sc(O)c3ccccc23)cc1	PREPL inh 50 | PREPL confirm 54
COC(=O)c1ccc(COC(=O)Cc2n[nH]c(=O)c3ccccc23)cc1	none
